Records with an inconclusive call do not appear. Active and inactive are the calls of the source. Unless noted, the call rests on the fitted dose curve; in most records, active means well fitted curve in the direction sought with a large enough effect in the repeat runs; inconclusive means weak or mixed curves; inactive means no such curve, though single readings can be large; an effect the other way counts as inactive or inconclusive.
Experiments:
[1] = qHTS assay to identify small molecule agonists of H2AX (AID 1224845; active means well fitted activation curve with a large enough effect in the signal ratio in the repeat runs, not every such curve was filed as active; the % refers to the signal ratio)
Method in brief: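 Wild-type CHO-K1 cells plated overnight, then exposed 3 hr at 37C to compounds at 15 concentrations (0.76% DMSO). Lysed, then HTRF anti-pH2AX(S139)-cryptate/anti-H2AX-d2 detection after 24 hr at room temperature; emissions 665 and 620 nm.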

[2] = qHTS assay to identify small molecule agonists of the hypoxia (HIF-1) signaling pathway (AID 1224846; active means well fitted activation curve with a large enough effect in the signal ratio in the repeat runs, not every such curve was filed as active; the % refers to the signal ratio)
Method in brief: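 HRE-bla ME-180 beta-lactamase reporter cells in medium with 0.5% dialyzed FBS, pre-incubated 5 h then exposed to compounds 17 h at 37C, 5% CO2; reporter induction read with CCF4-AM FRET substrate.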

[3] = qHTS RealTime-Glo MT Cell Viability Assay in HepG2 cells - 24 hour (AID 1224867); further: nearly all actives have a fitted effect of over 50% in size
Method in brief: (§1)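 Cell number in HepG2 cultures estimated from NanoLuc luminescence generated by metabolic reduction of a prosubstrate by living cells. The homogeneous, nonlytic format allowed repeated reads at 0, 8, 16, 24, 32 and 40 h of compound exposure.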

[4] = qHTS RealTime-Glo MT Cell Viability Assay in HEK293 cells - 32 hour (AID 1224868); further: top concentration of the series differs between compounds; nearly all actives have a fitted effect of over 50% in size
Method in brief: (§2)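 Homogeneous bioluminescent viability format in HEK293 cells (600 cells/well). Following 5 h at 37 C/5% CO2, 23 nL compound was pintooled; the signal was measured repeatedly during 40 h incubation.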

[5] = A CellTox Green Cytotoxicity Assay to monitor cytotoxicity in HEK293 cells - 0 hour (AID 1224869); further: nearly all actives have a fitted effect of over 50% in size
Method in brief: (§3)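 HEK293 cells, 600/well, were preincubated 5 hours and then exposed to compounds at 37 C for up to 40 hours. A cell-impermeant cyanine dye staining dead-cell DNA was read by fluorescence at 0, 8, 16, 24, 32 and 40 h time points.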

[6] = qHTS RealTime-Glo MT Cell Viability Assay in HepG2 cells - 40 hour (AID 1224870); further: nearly all actives have a fitted effect of over 50% in size
Method in brief: (§4)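 HepG2 cells mixed with RealTime-Glo MT reagents (NanoLuc plus cell-permeant prosubstrate) were seeded at 600 cells/well, incubated 5 h at 37 C/5% CO2, then pinned with compounds in DMSO; nonlytic luminescence tracked viability during 40 h treatment.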

[7] = A CellTox Green Cytotoxicity Assay to monitor cytotoxicity in HEK293 cells - 40 hour (AID 1224871); further: nearly all actives have a fitted effect of over 45% in size
Method in brief: as §3

[8] = qHTS RealTime-Glo MT Cell Viability Assay in HEK293 cells - 16 hour (AID 1224872)
Method in brief: as §2

[9] = qHTS RealTime-Glo MT Cell Viability Assay in HepG2 cells - 8 hour (AID 1224873); further: nearly all actives have a fitted effect of over 55% in size
Method in brief: as §4

[10] = qHTS RealTime-Glo MT Cell Viability Assay in HEK293 cells - 40 hour (AID 1224874); details: RealTime-Glo luminescence; max response: active compounds read low; further: nearly all actives have a fitted effect of over 50% in size
Method in brief: (§5)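 600 cells/well were plated with the nonlytic NanoLuc/prosubstrate reagent, pre-incubated 5 h, then given 23 nL of compound in DMSO. Incubation at 37 C for 40 h, with luminescence from viable-cell-reduced substrate read repeatedly from 0 h.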

[11] = A CellTox Green Cytotoxicity Assay to monitor cytotoxicity in HEK293 cells - 24 hour (AID 1224875); further: series mostly up to about 77 µM; nearly all actives have a fitted effect of over 45% in size
Method in brief: as §3

[12] = A CellTox Green Cytotoxicity Assay to monitor cytotoxicity in HepG2 cells - 16 hour (AID 1224876); further: nearly all actives have a fitted effect of over 45% in size
Method in brief: (§6)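 HepG2 cells, 600/well, preincubated 5 h with CellTox Green dye, then exposed to Tox21 compounds in DMSO at 37 C for up to 40 h. Dead-cell DNA fluorescence read at the indicated time point.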

[13] = qHTS RealTime-Glo MT Cell Viability Assay in HepG2 cells - 32 hour (AID 1224877); further: nearly all actives have a fitted effect of over 55% in size
Method in brief: as §1

[14] = A CellTox Green Cytotoxicity Assay to monitor cytotoxicity in HepG2 cells - 24 hour (AID 1224878); further: nearly all actives have a fitted effect of over 45% in size
Method in brief: as §6

[15] = qHTS RealTime-Glo MT Cell Viability Assay in HEK293 cells - 0 hour (AID 1224880)
Method in brief: as §5

[16] = A CellTox Green Cytotoxicity Assay to monitor cytotoxicity in HEK293 cells - 32 hour (AID 1224881); further: nearly all actives have a fitted effect of over 40% in size
Method in brief: as §3

[17] = A CellTox Green Cytotoxicity Assay to monitor cytotoxicity in HepG2 cells - 40 hour (AID 1224879); further: nearly all actives have a fitted effect of over 40% in size
Method in brief: as §6

[18] = qHTS assay to identify small molecule antagonists of the estrogen related receptor (ERR) signaling pathway from Tox21 library (AID 1224848); further: nearly all actives have a fitted effect of over 50% in size
Method in brief: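 Cells: ERR line, 2,000/well; 6 h preincubation 37 C/5% CO2. Cpd in DMSO via pin tool; 18 h, 37 C. ONE-Glo, 30 min RT, luminescence.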

[19] = qHTS assay to identify small molecule agonists of the estrogen related receptor (ERR) signaling pathway from Tox21 library (AID 1224849; calls by dose curve; further: nearly all actives have a fitted effect of over 15% in size)
Method in brief: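 ERR reporter cells (NTP line) pre-incubated 6 hours at 37 C, then exposed to compounds for 18 hours at 37 C. ONE-Glo luciferase luminescence was read after 30 minutes at room temperature.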

[20] = qHTS assay to identify small molecule agonists of H2AX - cell viability counter screen (AID 1224847; calls by dose curve; further: top concentration of the series differs between compounds; nearly all actives have a fitted effect of over 30% in size)
Method in brief: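 For this counter screen, overnight-attached CHO-K1 cells received test compounds (15 concentrations, 0.76% DMSO final); 3 hr later at 37C, CellTiter-Glo reagent was added and luminescence recorded after 30 min at room temperature.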
On the % scale 0 is the no-effect control and ±100 the full control effect.

Cc1ccc(-c2ccccc2C#N)cc1
inactive: Potency [1] | outcome [2] | outcome [3] | Potency [4] | outcome [5] | Potency [6] | Potency [7] | Potency [8] | outcome [9] | max response [10] 1.26% | outcome [11] | outcome [12] | Potency [13] | outcome [14] | Potency [15] | outcome [16]

O=C(O)c1cc(C(=O)O)cc(C(=O)O)c1
inactive: Potency [1] | outcome [2] | Potency [4] | outcome [5] | Potency [6] | Potency [7] | Potency [8] | outcome [9] | max response [10] 16.8% | outcome [11] | outcome [12] | Potency [13] | outcome [14] | Potency [17] | Potency [15] | outcome [16]

O=S(=O)(O)c1cccc2c(S(=O)(=O)O)cccc12
inactive: Potency [1] | outcome [2] | Potency [18] | outcome [19] | outcome [3] | outcome [5] | Potency [6] | Potency [7] | outcome [9] | outcome [12] | Potency [13] | outcome [14] | Potency [17] | Potency [15] | outcome [16]

C[N+]1(C)CCCC(OC(=O)C(O)(c2ccccc2)c2ccccc2)C1 (configuration not stated)
inactive: Potency [1] | outcome [20] | Potency [18] | outcome [19] | outcome [3] | Potency [4] | outcome [5] | Potency [6] | Potency [7] | Potency [8] | outcome [9] | max response [10] -4.47% | outcome [12] | Potency [13] | Potency [17] | Potency [15] | outcome [16]

NS(=O)(=O)Cc1noc2ccccc12
inactive: Potency [1] | outcome [20] | Potency [18] | outcome [19] | outcome [3] | Potency [4] | outcome [5] | Potency [6] | Potency [7] | Potency [8] | outcome [9] | max response [10] 1.21% | outcome [11] | outcome [12] | Potency [13] | outcome [14] | Potency [17] | Potency [15] | outcome [16]

C=C(C)C(=O)OCC(O)CO (configuration not stated)
inactive: Potency [1] | outcome [2] | Potency [18] | outcome [19] | outcome [3] | Potency [4] | outcome [5] | Potency [6] | Potency [7] | Potency [8] | outcome [9] | max response [10] 2.31% | outcome [11] | outcome [12] | Potency [13] | outcome [14] | Potency [17] | outcome [16]

C=CCOCC(O)CO (configuration not stated)
inactive: Potency [1] | outcome [2] | Potency [4] | outcome [5] | Potency [8] | outcome [9] | max response [10] 16.5% | Potency [13]

Cc1ccc(C(=O)c2ccccc2)cc1
inactive: Potency [1] | outcome [2] | outcome [3] | Potency [4] | outcome [5] | Potency [6] | Potency [7] | Potency [8] | outcome [9] | max response [10] -1.28% | outcome [11] | outcome [12] | Potency [13] | outcome [14] | Potency [17] | Potency [15] | outcome [16]

CN(C)CCN(C)CCN(C)C
inactive: Potency [1] | outcome [2] | outcome [3] | Potency [4] | outcome [5] | Potency [7] | Potency [8] | outcome [9] | max response [10] 4.88% | outcome [11] | outcome [12] | Potency [13] | outcome [14] | Potency [17] | Potency [15] | outcome [16]

CN(C)C(=O)Oc1ccc[n+](C)c1
inactive: Potency [1] | outcome [20] | Potency [18] | outcome [19] | outcome [3] | Potency [4] | outcome [5] | Potency [6] | Potency [7] | Potency [8] | outcome [9] | max response [10] 5.97% | outcome [11] | outcome [12] | Potency [13] | outcome [14] | Potency [17] | Potency [15] | outcome [16]

CO/N=C(\C(=O)N[C@@H]1C(=O)N2C(C(=O)O)=C(CSc3nc(=O)c(O)nn3C)CS[C@H]12)c1csc(N)n1
inactive: Potency [1] | outcome [20] | Potency [18] | outcome [19] | Potency [4] | outcome [5] | Potency [6] | Potency [7] | Potency [8] | outcome [9] | max response [10] 11.9% | outcome [11] | outcome [12] | Potency [13] | outcome [14] | Potency [17] | Potency [15] | outcome [16]

C[N+]12CCC(CC1)C(OC(=O)C(O)(c1ccccc1)c1ccccc1)C2 (configuration not stated)
inactive: Potency [1] | outcome [20] | Potency [18] | outcome [19] | Potency [4] | outcome [5] | Potency [7] | Potency [8] | outcome [9] | max response [10] 4.99% | outcome [11] | outcome [12] | Potency [13] | outcome [14] | Potency [15] | outcome [16]

CN1CCC(=C2c3ccccc3CCc3cccnc32)CC1
inactive: Potency [1] | outcome [2] | outcome [3] | Potency [4] | outcome [5] | Potency [6] | Potency [7] | Potency [8] | outcome [9] | max response [10] -11% | outcome [11] | outcome [12] | Potency [13] | outcome [14] | Potency [15] | outcome [16]

O=C(CO)[C@@H](O)[C@H](O)[C@@H](O)CO
inactive: Potency [1] | outcome [2] | Potency [18] | outcome [19] | outcome [3] | Potency [4] | outcome [5] | Potency [6] | Potency [7] | Potency [8] | outcome [9] | max response [10] 5.66% | outcome [11] | Potency [13] | Potency [15] | outcome [16]
